# From PubChem BioAssay (NCATS)
# Values joined by “and” are separate entries in the source; they are usually repeats but may differ in a detail not shown here. Equal values may be shown once. Results filed as inconclusive are left out. A call without a number means that no potency is given here. Active and inactive are the calls of the source. Calls come from the whole dose curve; as a rule, active = well fitted curve in the direction sought with a large enough effect; inconclusive = small, poorly fitted or top-dose-only effect, or another doubt; inactive = no such curve, though single readings can be large; an effect the other way counts as inactive or inconclusive.
# How the values were obtained:
# [1] = qHTS of pediatric cancer cell lines to identify multiple opportunities for drug repurposing: Primary screen for BT-37 cells (AID 1347094); note: potency is the fitted concentration of half-maximal effect
# In short: (§1)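 Following a 5-hour attachment period, cells at 500-1,000/well received compounds and were cultured for 48 hours. CellTiter-Glo was added and luminescence read to estimate viable, metabolically active cells.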
# [2] = qHTS of pediatric cancer cell lines to identify multiple opportunities for drug repurposing: Primary screen for NB-EBc1 cells (AID 1347095); note: potency is the fitted concentration of half-maximal effect
# In short: as §1
# [3] = qHTS of pediatric cancer cell lines to identify multiple opportunities for drug repurposing: Primary screen for U-2 OS cells (AID 1347096); note: nearly all actives have a fitted effect of over 50% in size
# In short: (§2)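 Cells (500-1,000/well) rested 5 h, then received compounds for 48 h; metabolically active cells were measured by CellTiter-Glo luminescence. Final concentrations spanned up to 46 µM (MIPE, 11-point) or 0.59 nM-46 µM (NPC, 8-point) in primary screens, 11-point in follow-ups.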
# [4] = qHTS of pediatric cancer cell lines to identify multiple opportunities for drug repurposing: Primary screen for Saos-2 cells (AID 1347097); note: nearly all actives have a fitted effect of over 40% in size; note: potency is the fitted concentration of half-maximal effect
# In short: as §1
# [5] = qHTS of pediatric cancer cell lines to identify multiple opportunities for drug repurposing: Primary screen for SK-N-SH cells (AID 1347098); note: nearly all actives have a fitted effect of over 65% in size; note: potency is the fitted concentration of half-maximal effect
# In short: as §2
# [6] = qHTS of pediatric cancer cell lines to identify multiple opportunities for drug repurposing: Primary screen for NB1643 cells (AID 1347099); note: nearly all actives have a fitted effect of over 50% in size; note: potency is the fitted concentration of half-maximal effect
# In short: as §1
# [7] = qHTS of pediatric cancer cell lines to identify multiple opportunities for drug repurposing: Primary screen for LAN-5 cells (AID 1347100); note: potency is the fitted concentration of half-maximal effect
# In short: as §2
# [8] = qHTS of pediatric cancer cell lines to identify multiple opportunities for drug repurposing: Primary screen for Rh18 cells (AID 1347102); note: nearly all actives have a fitted effect of over 65% in size; note: potency is the fitted concentration of half-maximal effect
# In short: as §2
# [9] = qHTS of pediatric cancer cell lines to identify multiple opportunities for drug repurposing: Primary screen for OHS-50 cells (AID 1347103); note: nearly all actives have a fitted effect of over 40% in size; note: potency is the fitted concentration of half-maximal effect
# In short: as §2
# [10] = qHTS of pediatric cancer cell lines to identify multiple opportunities for drug repurposing: Primary screen for RD cells (AID 1347104); note: nearly all actives have a fitted effect of over 55% in size; note: potency is the fitted concentration of half-maximal effect
# In short: as §1
# [11] = qHTS of pediatric cancer cell lines to identify multiple opportunities for drug repurposing: Primary screen for MG 63 (6-TG R) cells (AID 1347105); note: nearly all actives have a fitted effect of over 50% in size; note: potency is the fitted concentration of half-maximal effect
# In short: as §1
# [12] = qHTS of pediatric cancer cell lines to identify multiple opportunities for drug repurposing: Primary screen for control Hh wild type fibroblast cells (AID 1347106); note: nearly all actives have a fitted effect of over 55% in size; note: potency is the fitted concentration of half-maximal effect
# In short: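 Viability after 48 h compound treatment at 37C, 500-1,000 cells/well, read as ATP luminescence with CellTiter-Glo. Primary screens used 11-point (MIPE, 0.78 nM-46 µM) or 8-point (NPC, 0.59 nM-46 µM) final concentrations; follow-up screens used 11-point dilutions.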
# [13] = qHTS of pediatric cancer cell lines to identify multiple opportunities for drug repurposing: Primary screen for Rh30 cells (AID 1347107); note: series mostly up to about 46 µM; nearly all actives have a fitted effect of over 75% in size
# In short: as §2
# [14] = qHTS of pediatric cancer cell lines to identify multiple opportunities for drug repurposing: Primary screen for Rh41 cells (AID 1347108); note: nearly all actives have a fitted effect of over 70% in size; note: potency is the fitted concentration of half-maximal effect
# In short: as §1
# [15] = qHTS of pediatric cancer cell lines to identify multiple opportunities for drug repurposing: Primary screen for BT-12 cells (AID 1347101); note: nearly all actives have a fitted effect of over 25% in size; note: potency is the fitted concentration of half-maximal effect
# In short: as §2
# [16] = qHTS of pediatric cancer cell lines to identify multiple opportunities for drug repurposing: Confirmatory screen for NB1643 cells (AID 1347109); note: potency is the fitted concentration of half-maximal effect; nearly all actives have a fitted effect of over 45% in size
# In short: as §2
# [17] = qHTS of pediatric cancer cell lines to identify multiple opportunities for drug repurposing: Confirmatory screen for A673 cells (AID 1347110);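 note: potency is the fitted concentration of half-maximal effect; cells exposed to compound for 48 h before the viability read; nearly all actives have a fitted effect of over 65% in size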
# In short: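 Concentration-response curves came straight from titrations: 11 points (0.78 nM to 46 µM) for MIPE and several concentrations (0.59 nM to 46 µM) for NPC in primary, 11 points in follow-up. Readout: ATP luminescence at 48 h.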
# [18] = qHTS of pediatric cancer cell lines to identify multiple opportunities for drug repurposing: Confirmatory screen for SK-N-MC cells (AID 1347111);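 note: potency is the fitted concentration of half-maximal effect; cells exposed to compound for 48 h before the readout; nearly all actives have a fitted effect of over 70% in size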
# In short: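 Seed 500-1,000 cells/well; rest 5 h at 37 degrees C. Pin-transfer compounds, 11-point titration. Incubate 48 h. Add CellTiter-Glo, 15 min RT, read luminescence.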
# [19] = qHTS of pediatric cancer cell lines to identify multiple opportunities for drug repurposing: Confirmatory screen for BT-12 cells (AID 1347112); note: nearly all actives have a fitted effect of over 55% in size; note: potency is the fitted concentration of half-maximal effect
# In short: as §2
# [20] = qHTS of pediatric cancer cell lines to identify multiple opportunities for drug repurposing: Confirmatory screen for LAN-5 cells (AID 1347113); note: nearly all actives have a fitted effect of over 65% in size; note: potency is the fitted concentration of half-maximal effect
# In short: as §2
SMILES,Potency [1],Potency [2],Potency [3],Potency [4],Potency [5],Potency [6],Potency [7],Potency [8],Potency [9],Potency [10],Potency [11],Potency [12],outcome [13],Potency [14],Potency [15],Potency [16],Potency [17],Potency [18],Potency [19],Potency [20]
Nc1c2c(nc3ccccc13)CCCC2,inactive,inactive,inactive,inactive,inactive,inactive,inactive,inactive,inactive,inactive,inactive,inactive,inactive,inactive,–,–,–,–,–,–
CN(C)c1nc(N(C)C)nc(N(C)C)n1,inactive,inactive,inactive,inactive,inactive,inactive,inactive,inactive,inactive,inactive,inactive,inactive,inactive,inactive,–,–,–,–,–,–
COc1ccccc1OCC(O)CN1CCN(CC(=O)Nc2c(C)cccc2C)CC1 (centres undefined),inactive,inactive,inactive,inactive,inactive,inactive,inactive,inactive,inactive,inactive,inactive,inactive,inactive,inactive,–,–,–,–,–,–
NS(=O)(=O)c1cc2c(cc1Cl)NCNS2(=O)=O,inactive,inactive,inactive,inactive,inactive,inactive,inactive,inactive,inactive,inactive,inactive,inactive,inactive,inactive,inactive,–,–,–,–,–
CN1CCN2c3ccccc3Cc3ccccc3C2C1 (centres undefined),inactive,inactive,–,inactive,inactive,inactive,–,inactive,–,inactive,inactive,inactive,inactive,inactive,–,–,–,–,–,–
COc1ccc2c(c1)c(CC(=O)O)c(C)n2C(=O)c1ccc(Cl)cc1,inactive,inactive,inactive,–,–,–,inactive,inactive,inactive,inactive,inactive,inactive,inactive,inactive,–,–,–,–,–,–
O=C1c2c(O)ccc(O)c2C(=O)c2c(NCCNCCO)ccc(NCCNCCO)c21,243 nM (active) and 38.9 nM (active),74.3 nM (active) and 59.6 nM (active),–,1.66 µM (active) and 1.68 µM (active),383 nM (active) and 486 nM (active),469 nM (active) and 668 nM (active),83.3 nM (active),2.09 µM (active) and 2.37 µM (active),344 nM (active) and 49 nM (active),4.69 µM (active) and 6.68 µM (active),372 nM (active),13.3 µM (active),–,4.18 µM (active) and 9.44 µM (active),–,0.369 µM (active),0.147 µM (active),0.208 µM (active),1.85 µM (active),0.165 µM (active)
Cn1ccc2cc3c(cc21)CCN3C(=O)Nc1cccnc1,inactive,inactive,inactive,inactive,–,–,inactive,inactive,inactive,inactive,inactive,inactive,inactive,inactive,inactive,–,–,–,–,–
CN(C)CCOC(c1ccccc1)c1ccccc1,inactive,inactive,–,inactive,inactive,–,inactive,inactive,–,inactive,inactive,inactive,inactive,inactive,inactive,–,–,–,–,–
CCC1(C)CC(=O)NC1=O (centres undefined),inactive,inactive,–,inactive,inactive,inactive,inactive,inactive,inactive,inactive,inactive,inactive,inactive,inactive,inactive,–,–,–,–,–
Cc1cc(C(C)(C)C)cc(C)c1CC1=NCCN1,inactive,inactive,–,inactive,inactive,inactive,inactive,inactive,–,–,inactive,inactive,inactive,inactive,inactive,–,–,–,–,–
CN(C)CCCN1c2ccccc2CCc2ccc(Cl)cc21,12.2 µM (active) and 24.6 µM (active),inactive,–,16.8 µM (active),1.52 µM (active) and 24.4 µM (active),–,–,–,13.7 µM (active) and 17.4 µM (active),1.48 µM (active),–,–,inactive,inactive,19.3 µM (active) and 15.5 µM (active),–,–,–,–,–
CC1COc2c(N3CCN(C)CC3)c(F)cc3c(=O)c(C(=O)O)cn1c23 (centres undefined),inactive,inactive,inactive,inactive,–,–,inactive,inactive,inactive,inactive,inactive,inactive,inactive,inactive,inactive,–,–,–,–,–
CS(=O)(=O)CCNCc1ccc(-c2ccc3ncnc(Nc4ccc(OCc5cccc(F)c5)c(Cl)c4)c3c2)o1,24.3 µM (active) and 27.6 µM (active),3.72 µM (active),–,29.6 µM (active),9.7 µM (active),–,16600 nM (active),20.9 µM (active),–,1.32 µM (active) and 26.6 µM (active),5900 nM (active),inactive,–,–,–,–,20.8 µM (active),–,13.1 µM (active),–
Nc1ccn([C@H]2CC[C@@H](CO)O2)c(=O)n1,inactive,inactive,–,inactive,inactive,inactive,inactive,inactive,inactive,inactive,inactive,inactive,inactive,inactive,–,–,–,–,–,–
Cc1cn([C@H]2C=C[C@@H](CO)O2)c(=O)[nH]c1=O,inactive,inactive,–,inactive,inactive,inactive,inactive,inactive,inactive,inactive,inactive,inactive,inactive,inactive,–,–,–,–,–,–
COc1ccc2[nH]cc(CCNC(C)=O)c2c1,inactive,inactive,–,inactive,inactive,inactive,inactive,inactive,inactive,inactive,inactive,inactive,inactive,inactive,inactive,–,–,–,–,–

SMILES,Potency [1],Potency [2],Potency [3],Potency [4],Potency [5],Potency [6],Potency [7],Potency [8],Potency [9],Potency [10],Potency [11],Potency [12],outcome [13],Potency [14],Potency [15],Potency [16],Potency [17],Potency [18],Potency [19],Potency [20]
Cn1c(=O)c2c(ncn2C)n(C)c1=O,inactive,inactive,–,inactive,inactive,inactive,inactive,inactive,inactive,inactive,inactive,inactive,inactive,inactive,–,–,–,–,–,–
NC(=O)OCC(COC(N)=O)c1ccccc1,inactive,inactive,inactive,–,inactive,inactive,inactive,inactive,inactive,inactive,inactive,inactive,inactive,inactive,–,–,–,–,–,–
O=C(c1ccc(F)cc1)C1CCN(CCn2c(=O)[nH]c3ccccc3c2=O)CC1,inactive,inactive,–,inactive,inactive,inactive,inactive,inactive,inactive,inactive,inactive,inactive,inactive,inactive,–,–,–,–,–,–
O=C(C1CCCCC1)N1CC(=O)N2CCc3ccccc3C2C1 (centres undefined),inactive,inactive,–,inactive,inactive,inactive,inactive,inactive,inactive,inactive,inactive,inactive,inactive,inactive,–,–,–,–,–,–
CCN1CCCC1CNC(=O)c1cc(S(=O)(=O)CC)c(N)cc1OC (centres undefined),inactive,inactive,–,inactive,inactive,inactive,inactive,inactive,inactive,inactive,inactive,inactive,inactive,inactive,inactive,–,–,–,–,–
Cc1cnc(C(=O)NCCc2ccc(S(=O)(=O)NC(=O)NC3CCCCC3)cc2)cn1,inactive,inactive,–,inactive,inactive,inactive,inactive,inactive,inactive,inactive,inactive,inactive,inactive,inactive,inactive,–,–,–,–,–
CC12CC3CC(C)(C1)CC(N)(C3)C2,inactive,inactive,–,inactive,27.1 µM (active),–,inactive,inactive,–,–,inactive,inactive,inactive,–,–,–,–,–,–,–
CN1C2CCC1CC(OC(=O)C(CO)c1ccccc1)C2 (centres undefined),inactive,inactive,inactive,inactive,–,inactive,inactive,inactive,inactive,inactive,inactive,inactive,inactive,inactive,–,–,–,–,–,–
CCC1(c2ccccc2)C(=O)NCNC1=O,inactive,inactive,inactive,inactive,–,–,inactive,inactive,inactive,–,–,inactive,inactive,inactive,inactive,–,–,–,inactive,inactive
CC[N+](CC)(CC)CCOc1cccc(OCC[N+](CC)(CC)CC)c1OCC[N+](CC)(CC)CC,inactive,inactive,–,inactive,inactive,inactive,inactive,inactive,inactive,inactive,inactive,inactive,inactive,inactive,inactive,–,–,–,–,–
CN(CCOc1ccc(NS(C)(=O)=O)cc1)CCc1ccc(NS(C)(=O)=O)cc1,inactive,inactive,–,inactive,inactive,inactive,inactive,inactive,inactive,inactive,inactive,inactive,inactive,inactive,–,–,–,–,–,–
O=C1N(c2ccccc2)c2ccccc2C1(Cc1ccncc1)Cc1ccncc1,inactive,inactive,–,inactive,inactive,inactive,inactive,inactive,inactive,inactive,inactive,inactive,inactive,inactive,inactive,–,–,–,–,–
CN(Cc1cnc2nc(N)nc(N)c2n1)c1ccc(C(=O)N[C@@H](CCC(=O)O)C(=O)O)cc1,9.8 nM (active) and 48.5 nM (active),106 nM (active) and 187 nM (active),–,inactive,inactive,–,52.6 nM (active),inactive,9.8 nM (active),0.0106 µM (active),inactive,inactive,inactive,inactive,–,–,0.0329 µM (active),0.0369 µM (active),–,inactive
Cc1cn([C@H]2C[C@H](N=[N+]=[N-])[C@@H](CO)O2)c(=O)[nH]c1=O,inactive,inactive,inactive,inactive,–,–,inactive,inactive,inactive,inactive,inactive,inactive,inactive,inactive,–,–,–,–,–,–
CCCCc1oc2ccccc2c1C(=O)c1cc(I)c(OCCN(CC)CC)c(I)c1,30.9 µM (active),8.33 µM (active),–,18.7 µM (active) and 26.6 µM (active),8.57 µM (active) and 21.7 µM (active),–,1480 nM (active),16.6 µM (active),5.44 µM (active) and 11 µM (active),26.4 µM (active) and 26.6 µM (active),–,inactive,inactive,–,–,44.7 µM (active),56.2 µM (active),22.4 µM (active),79.4 µM (active),35.5 µM (active)
CC[C@@]1(O)C(=O)OCc2c1cc1n(c2=O)Cc2cc3c(CN(C)C)c(O)ccc3nc2-1,19.5 nM (active) and 86.3 nM (active),47.3 nM (active) and 26.4 nM (active),–,29.9 nM (active) and 235 nM (active),344 nM (active) and 1.71 µM (active),26.6 nM (active) and 296 nM (active),47.3 nM (active) and 41.8 nM (active),473 nM (active) and 1.48 µM (active),27.6 nM (active) and 109 nM (active),2.66 µM (active) and 4.69 µM (active),66.8 nM (active) and 296 nM (active),–,–,2.11 µM (active) and 2.64 µM (active),–,0.329 µM (active),0.131 µM (active),0.0465 µM (active),3.69 µM (active),0.185 µM (active)
